Screens deposited in PubChem by several laboratories.
Most compounds without a hit are left out; they make up all but 27% or so of the library.
CYP2C19 inh: human CYP2C19 inhibition. P33261. AID 778. CYP2C19 Supersomes, luciferin-H EGE luminescence, 30 min. inhibition, % at 5 µM. 21% of 96,000 active;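 active means CYP2C19 inhibition above a set limit at 5 µM in the primary screen, cut at about 50% in these data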
CYP2C9 inhib: human CYP2C9 inhibition | 20% of 96,000 active | inhibition, % at 5 µM | CYP2C9 Supersomes, luciferin-H conversion, luminescence | AID 777 | P11712;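 active means blocking of liver enzyme CYP2C9 beyond about 50% at 5 µM, limit read from the data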
Target sequence (P11712 whole entry, looked up): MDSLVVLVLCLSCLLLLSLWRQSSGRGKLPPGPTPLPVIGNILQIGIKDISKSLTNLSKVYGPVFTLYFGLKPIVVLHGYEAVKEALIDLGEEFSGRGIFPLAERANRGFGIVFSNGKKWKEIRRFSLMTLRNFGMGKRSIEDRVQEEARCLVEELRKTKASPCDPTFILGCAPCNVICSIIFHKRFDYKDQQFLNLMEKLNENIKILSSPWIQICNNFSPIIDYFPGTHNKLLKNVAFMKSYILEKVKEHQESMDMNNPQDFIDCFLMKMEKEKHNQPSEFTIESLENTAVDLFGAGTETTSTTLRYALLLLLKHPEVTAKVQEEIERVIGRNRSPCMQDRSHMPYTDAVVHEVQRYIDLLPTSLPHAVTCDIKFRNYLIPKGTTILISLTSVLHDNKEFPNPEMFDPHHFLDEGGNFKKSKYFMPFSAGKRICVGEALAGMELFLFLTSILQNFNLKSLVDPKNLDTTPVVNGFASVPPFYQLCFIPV
CYP2C9 act: CYP2C9 (human) activation | P11712 | recombinant CYP2C9, luciferin-H conversion, luminescence; stronger effect = higher value; factor 1 = untreated enzyme, 0 = blocked | activation factor at 5 µM | 1.4% of 96,000 active | AID 1024;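 active means activation factor of 2 or more for CYP2C9 at a 5 µM dose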
EphB4 antag: antagonists of human EphB4-ephrin-B2 interaction | P54760 | EphB4 LBD / TNYL-RAW-Alexa532 peptide, fluorescence polarization | inhibition, % at 7 µM | 0.15% of 97,000 active;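 active means inhibition above the screen-wide mean inhibition plus 3 SD, cut at about 15% in these data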
CYP2C19 act: cytochrome P450 2C19 (human) activation; P33261; recombinant CYP2C19, luciferin-H EGE luminescence; stronger effect = higher value; 0 = fully inhibited enzyme, 1 = untreated enzyme; activation factor at 5 µM; 96,000 tested, under 10 active;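 active means activation factor of at least 2 at 5 µM in the primary screen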
Numbers stand for hits; – = inactive; · = no result given.

SMILES | CYP2C19 inh | CYP2C9 inhib | CYP2C9 act | EphB4 antag | CYP2C19 act
COc1cccc(/C(O)=C2/C(=O)C(=O)N(Cc3cccnc3)C2c2ccco2)c1 (stereo unspecified) | – | 88.8 | – | – | –
N#CCCN(C(=O)CSc1ccc2c(c1)OCCO2)c1ccccc1 | 93 | 56 | – | · | –
Cc1ccc(NC2SC(=O)N(CC(=O)O)C2=O)cc1 (stereo unspecified) | – | 61.0 | – | – | –
CCc1ccc2[nH]c(=O)c(CN(CCCN3CCOCC3)C(=O)Nc3ccc(Cl)cc3)cc2c1 | – | – | – | – | –
CCOc1ccc(C(=O)OCc2nnc(-c3cccs3)o2)cc1OC | 68 | 80 | – | – | –
CC(C)(C)c1ccc(C(=O)NNc2cc(N3CCCCC3)nc(N3CCCCC3)n2)cc1 | – | 61 | – | – | –
CCOC(=O)CCSc1nc(C(C)(C)C)cc(C(F)(F)F)c1C#N | · | · | · | – | ·
CCOC(=O)c1ccc(NC(=O)CCc2nc(-c3ccc(Cl)cc3)no2)cc1 | – | – | – | – | –
Cc1cc(/C=N/n2cnnc2)c(C)n1-c1ccc(OCc2ccc(Cl)cc2Cl)cc1 | – | – | – | – | –
Cc1noc(C)c1C(=O)N1CCc2ccccc2C1 | – | – | – | – | –
CCC(CC)C(=O)NCCc1ccc(S(N)(=O)=O)cc1 | – | – | – | – | –
CCN(CC)c1ccc(Nc2nc(N3CCOCC3)c3ccccc3n2)cc1 | 54.5 | 55.3 | – | – | –
O=C(O)Cc1ccc(-c2ccccc2-c2ccccc2)cc1 | · | · | · | – | ·
Cc1csc(NC(=O)CCn2c(=O)sc3ccccc32)n1 | 79.2 | – | 3.6 | – | –
Cc1ccc(S(=O)(=O)N(C)CC(=O)N2CCN(C(=O)c3ccco3)CC2)cc1 | – | – | – | – | –
Cc1ccc(-c2nnn(CCC(=O)NC3CCCC3)n2)cc1 | – | 76 | – | – | –
CCCc1nc2oc3c(NCCN4CCOCC4)ncnc3c2c2c1CCCC2 | – | – | – | · | –
CCCCN1CCc2c1nc1ccc(Br)cc1c2N | – | – | – | – | –
CCc1cccc(NC(=O)CN(c2ccc(OC)cc2)S(=O)(=O)c2c(C)n[nH]c2C)c1 | 88 | 78 | – | – | –
CCOC(=O)C1=C(C)NC2=C(C(=O)CC(C)(C)C2)C1c1ccc2c(c1)CCCN2C (stereo unspecified) | – | – | – | – | –
COCC(=O)OCC(=O)Nc1cc(C(C)(C)C)nn1-c1ccccc1 | – | – | – | – | –
CCOC(=O)c1ccc2[nH]c3c(c2c1)CCCCC3=O | · | · | · | – | ·
CCSc1nnc(NC(=O)c2csc3c2CCC(C)C3)s1 (stereo unspecified) | – | 82 | – | – | –
O=C(O)c1cnn2c1NC(c1ccc(F)cc1)CC2C(F)(F)F (stereo unspecified) | – | – | – | – | –
O=C(Nc1ccc(Cl)c(Cl)c1)OCc1cccnc1 | 64 | – | – | – | –
SMILES | CYP2C19 inh | CYP2C9 inhib | CYP2C9 act | EphB4 antag | CYP2C19 act
O=C(CN(Cc1ccccc1)S(=O)(=O)c1ccc2c(c1)OCCO2)Nc1ccc2c(c1)OCCO2 | – | 96.0 | – | – | –
COc1cccc(CNCCc2c[nH]c3ccccc23)c1OCc1ccc(F)cc1 | – | – | – | – | –
COCC(=O)Oc1c(S(=O)(=O)c2ccc(C)cc2)c(C)nn1-c1ccccc1 | – | 81 | – | – | –
COc1cccc(/C=N/NC(=O)CCc2c(C)n[nH]c2C)c1 | – | – | – | – | –
O=C(OCC(=O)N1CCN(C(=O)c2ccco2)CC1)c1sc2cc(F)ccc2c1Cl | – | – | – | – | –
COc1ccccc1N1CCN(C(=O)CSc2nc3ccccc3o2)CC1 | 64.2 | – | – | – | –
CC(C)Cc1cc(C(=O)NCc2cccnc2)no1 | – | – | – | – | –
COc1ccc(OC)c(Nc2nc(-c3sc(N)nc3C)cs2)c1 | 53.4 | 73.3 | – | – | –
O=C(CSc1ccccn1)N1CCN(c2ccccc2)CC1 | 99 | – | – | – | –
CCc1nc(C)cn1S(=O)(=O)c1cc(Br)ccc1OC | 95.7 | – | – | – | –
O=C(CSc1nnc(-c2ccco2)n1-c1ccccc1)NCc1ccco1 | – | – | – | – | –
Cc1[nH]nc(-c2ccc(O)cc2O)c1Oc1ccccc1 | 100.4 | 98.9 | – | · | –
CCOC(=O)CSc1nc2nc(C)cc(C)n2n1 | – | – | – | · | –
CC(=O)Nn1cc2c(c1-c1ccccc1)c(=O)n(C)c(=O)n2C | – | – | – | – | –
CCOC(=O)C1=C(C)NC(SCC(=O)Nc2cc(C)on2)=C(C#N)C1c1cccs1 (stereo unspecified) | 91.2 | 94.7 | – | – | –
O=c1nc(/C=C/c2cc([N+](=O)[O-])ccc2Cl)cc(C(F)(F)F)[nH]1 | – | 81 | – | – | –
Cc1cc(Nc2ccccc2)nc(-c2ccccc2O)n1 | – | – | – | – | –
Cc1cccn2c(=O)c3cc(C#N)c(=N)n(Cc4cccnc4)c3nc12 | · | · | · | – | ·
Cc1c(=O)n(OCc2c(F)cccc2F)c2ccccc2[n+]1[O-] | · | · | · | – | ·
COC(=O)N(C)CCCC1(C)C(=O)N(C)c2ccc(O)cc21 (stereo unspecified) | – | – | – | – | –
C#CCSc1nnc(-c2c[nH]c3ccccc23)n1C | – | – | – | · | –
COc1ccc(OC)c(NC(=O)CCCN2C(=O)C3C4C=CC(C4)C3C2=O)c1 (stereo unspecified) | – | – | – | – | –
O=c1c2ccccc2cnn1-c1ccc2ccccc2c1 | – | – | – | – | –
CCN1CCN(Cc2cc(=O)oc3ccc(Cl)cc23)CC1 | – | – | – | – | –
COCCn1nnnc1C(c1ccc(C)cc1)N1CCN(Cc2ccc3c(c2)OCO3)CC1 (stereo unspecified) | – | 51 | – | · | –
SMILES | CYP2C19 inh | CYP2C9 inhib | CYP2C9 act | EphB4 antag | CYP2C19 act
COc1ccc(C2c3c(ncn(CCN4CCOCC4)c3=N)Oc3ccc4ccccc4c32)cc1 (stereo unspecified) | 50 | 56 | – | – | –
COc1ccc(NC(=O)C2C3CCC(C3)C2C(=O)O)cc1OC (stereo unspecified) | – | – | – | – | –
COc1ccccc1CN1CCN(C(CC(C)C)c2nnnn2Cc2cccs2)CC1 (stereo unspecified) | 92 | 58 | – | · | –
O=C(c1ccccc1-c1ccccc1)N1CCN(c2ccccn2)CC1 | – | 73.3 | – | – | –
Cc1ccc(Cl)cc1Nc1nc(-c2sc(NC(=O)C(C)(C)C)nc2C)cs1 | – | – | – | – | –
COc1cccc(Nc2nc(-c3sc(NC(=O)c4ccccc4)nc3C)cs2)c1 | – | 58.6 | – | – | –
CCOC(=O)c1c(C2COc3ccccc3O2)csc1NC(=O)c1ccccc1 (stereo unspecified) | – | 71 | – | – | –
CCCCn1c(N)c(N(CCOC)C(=O)CSc2nc3ccc(C)cc3[nH]2)c(=O)[nH]c1=O | – | – | – | – | –
CCOC(=O)CC(=O)CSCC(=O)Nc1ccc(C)cc1 | 53.7 | – | – | – | –
O=C(O)CCCC(=O)N1CCN(c2cccc(Cl)c2)CC1 | – | – | – | – | –
